Test results as given in the supplement of paper PMC12067093, “Discovery and optimisation of a covalent ligand for TRIM25 and its application to targeted protein ubiquitination” (Chemical Science, 2025).
About 21,000 targets were measured; listed, in parts, are those with the largest changes and a random draw of the rest.

Compound: CC1Cc2ccccc2N1C(=O)C1CCCN(C1)C(=O)CCl (mixture of isomers) [TRIM25 ligand 11 (diastereomer mixture)]
Test: probe-labelled cysteine peptide fold change vs DMSO (competition) (log2 fold change); higher = less target engagement (more negative = stronger competition)
Conditions: THP-1, incubation time: 4 h
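Also: competitive chemoproteomic profiling in live THP-1 cells with an iodoacetamide desthiobiotin (IA-DTB) probe, comparing probe-labelled peptide intensities in compound-treated cells against DMSO-treated controls.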

Target	probe-labelled cysteine peptide fold change (10 µM)	probe-labelled cysteine peptide fold change (50 µM)
ECM1_Q16610_269_FSCFQEEAPQPHYQLR (UniProt Q16610)	0.855	0.858
EIF1B_O60739_69_FACNGTVIEHPEYGEVIQLQGDQRK<|>EIF1_P41567_69_FACNGTVIEHPEYGEVIQLQGDQRK (UniProt P41567+O60739)	-0.358	-0.022
ELP5_Q8TE02_151_LPCTTLCQVLHAVSHQDSCPGDSSSVGK (UniProt Q8TE02)	0.0565	0.114
FGD3_Q5JSP0_284_QEVCGNLTLQHHMLEPVQR (UniProt Q5JSP0)	0.0112	-0.0514
FAM241A_Q8N8J7_2_CSAGELLR (UniProt Q8N8J7)	0.306	0.559
EPHX2_P34913_232_VTGIQLLNTPAPLPTSCNPSDMSHGYVTVKPR (UniProt P34913)	0.149	-0.204
EIF3K_Q9UBQ5_87_CMIDQAHQEERPIR (UniProt Q9UBQ5)	0.0313	0.0963
FBN2_P35556_941_CELDTACPR (UniProt P35556)	0.213	0.26
FLNB_O75369_991_KVVPCLVTPVTGR (UniProt O75369)	-0.0645	-0.0535
ETFDH_Q16134_387_LTFPGGLLIGCSPGFMNVPK (UniProt Q16134)	-0.688	-0.698
F2_P00734_407_WVLTAAHCLLYPPWDK (UniProt P00734)	0.631	0.154
F2_P00734_564_RGDACEGDSGGPFVMK (UniProt P00734)	0.606	0.325
FAM111B_Q6SJ93_212_LCIYALK (UniProt Q6SJ93)	-0.05	-0.0141
EIF3M_Q7L2H7_52_GAEISEENSEGGLHVDLAQIIEACDVCLKEDDK (UniProt Q7L2H7)	0.0157	0.134
EHHADH_Q08426_227+233_QHPGCLAQEACVR (UniProt Q08426)	0.147	0.0162
FAM98B_Q52LJ0_220_INDALSCEYECR (UniProt Q52LJ0)	-0.00202	0.0911
EXOC5_O00471_194_YHDLECQLIQEFTSAQR (UniProt O00471)	0.139	0.157
EIF3D_O15371_438_WTCCALLAGSEYLK (UniProt O15371)	-0.0143	0.0445
EFTUD2_Q15029_476_IEHTYTGGVDSDLGEAMSDCDPDGPLMCHTTK (UniProt Q15029)	-0.11	-0.51

Target	probe-labelled cysteine peptide fold change (10 µM)	probe-labelled cysteine peptide fold change (50 µM)
EIF1_P41567_94_NICQFLVEIGLAKDDQLK (UniProt P41567)	-1.14	-0.0838
EXOSC8_Q96B26_60_LGNTTVICGVK (UniProt Q96B26)	0.0322	0.0231
FNBP1_Q96RU3_511_RQSGLYDSQNPPTVNNCAQDR (UniProt Q96RU3)	0.269	-0.0608
FECH_P22830_403_QLTLSCPLCVNPVCR (UniProt P22830)	0.0323	0.0221
EEF1A1_P68104_411_FLKSGDAAIVDMVPGKPMCVESFSDYPPLGR (UniProt P68104)	0.947	1.14
FUBP3_Q96I24_366_CGLVIGK (UniProt Q96I24)	-0.0888	0.0606
ELP3_Q9H9T3_456_CSEETFR (UniProt Q9H9T3)	0.298	0.202
FUBP3_Q96I24_109_IQAESGCK (UniProt Q96I24)	0.00832	0.192
FHL2_Q14192_275_GFLTERDDILCPDCGK (UniProt Q14192)	-0.0813	-0.0756
EIPR1_Q53HC9_95_VLTCAAVWR (UniProt Q53HC9)	0.109	0.137
FAM111B_Q6SJ93_351_NYYFCSLPR (UniProt Q6SJ93)	-0.00273	0.026
EPRS_P07814_1301+1309_VACVQVVIIPCGITNALSEEDK (UniProt P07814)	-0.162	-0.139
ENOSF1_Q7L5Y1_67_GTEVVVCAVNALAHHVLNK (UniProt Q7L5Y1)	-0.0438	0.0621
EDC4_Q6P2E9_838_ETCSTLAESPR (UniProt Q6P2E9)	-0.0668	-0.146
FAR2_Q96K12_104+111_EDMQELLSCTNIIFHCAATVR (UniProt Q96K12)	0.0855	0.0839
FASN_P49327_2369_AKLTPGCEAEAETEAICFFVQQFTDMEHNR (UniProt P49327)	-0.0758	-0.005
FRRS1_Q6ZNA5_107_NAEDLNGPPIGSFTLIDSEVSQLLTCEDIQGSAVSHR (UniProt Q6ZNA5)	0.66	0.341
FTH1_P02794_91_KPDCDDWESGLNAMECALHLEK (UniProt P02794)	0.166	0.847
FH_P07954_434_LLGDASVSFTENCVVGIQANTER (UniProt P07954)	-0.504	-0.961
